Assay outcomes: PubChem BioAssay, National Center for Advancing Translational Sciences (NCATS)
Only some compounds are listed: those with a hit (about 2.2% of all), similar ones and a draw of the others.
Vaccinia Venus: qHTS for Stage-Specific Inhibitors of Vaccinia Orthopoxvirus: Venus Reporter Primary qHTS | Vaccinia virus Venus reporter expression, fluorescence | Potency, µM (titrated, usually from 36.5 µM), for inactives: top-dose activity change, negative = inhibition, hits mostly inhibitors | 330,000 tested, 0.46% active; calls by dose curve; tested in A549 cells; note: nearly all actives have a fitted effect of over 30% in size
FBPA Giardia inh: qHTS Assay for Inhibitors of Fructose-1,6-bisphosphate Aldolase from Giardia Lamblia; purified Giardia FBPA; AID 2451, 2010; A8B2U2; 290,000 tested, 0.71% active; Potency, µM (doses to about 59.6 µM), inactives show at the top dose activity, negative = inhibition, hits mostly inhibitors; active = well fitted inhibition curve with a large enough effect; inconclusive = small, poorly fitted or top-dose-only effect, or effect the other way; note: nearly all actives have a fitted effect of over 55% in size
Target sequence (A8B2U2 whole entry, looked up): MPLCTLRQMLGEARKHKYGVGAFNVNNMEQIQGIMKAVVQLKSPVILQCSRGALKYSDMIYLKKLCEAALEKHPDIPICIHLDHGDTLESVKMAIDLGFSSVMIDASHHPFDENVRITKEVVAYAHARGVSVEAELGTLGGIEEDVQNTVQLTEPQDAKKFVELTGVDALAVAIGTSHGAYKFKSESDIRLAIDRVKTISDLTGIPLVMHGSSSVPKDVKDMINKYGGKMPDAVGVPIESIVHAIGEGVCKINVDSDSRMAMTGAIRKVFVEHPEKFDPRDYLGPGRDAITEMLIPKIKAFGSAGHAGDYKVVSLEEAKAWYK
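Giardia FBPA (40 nM reagent) was preincubated 10 min at RT with compound (up to 57.5 uM final), then substrate plus GAPDH/TPI/NAD/arsenate coupling system with diaphorase/resazurin was added; resorufin fluorescence (525/598 nm) was read after 20 min.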
FMDV antiviral: High Throughput Screening for Foot and Mouth Disease Virus Antivirals | FMDV antiviral cell-based qHTS | Potency, µM (series often up to 57.9 µM), for inactives: at the top dose activity change, negative = inhibition, actives largely listed as inhibitors | 410,000 tested, 1.2% active; calls by dose curve; tested in HEK293T cells; note: read-out not given here; nearly all actives have a fitted effect of over 45% in size
Vaccinia mCherry: qHTS for Stage-Specific Inhibitors of Vaccinia Orthopoxvirus: mCherry Reporter Primary qHTS | 310,000 tested, 0.63% active | Vaccinia virus mCherry reporter infection, fluorescence | Potency, µM (series often up to 36.5 µM), for inactives: at the highest dose activity change, negative = inhibition, most hits filed as inhibitors; calls by dose curve; tested in A549 cells; note: nearly all actives have a fitted effect of over 35% in size
Starred values were filed as active, the others as inactive; i = inactive; ? = inconclusive; nt = not tested or not shown; [ ] = another dose, or the depositor's remark. % is set by controls: 0 for no effect and ±100 for the full control effect; potency is the fitted concentration of half-maximal effect.

SMILES	Vaccinia Venus	FBPA Giardia inh	FMDV antiviral	Vaccinia mCherry
Nc1c(C(=O)N/N=C/c2ccc(Cl)cc2)cnn1-c1ccccc1	-4.5%	2.0%	16.0%	-8.2%
COc1ccc(CN2[C@@H](CC(=O)O)c3ccc(/C=C/C(=O)O)cc3S2(=O)=O)cc1	-15.8%	nt	nt	i
Cc1nnc(SCc2ccccc2Cl)c2cc3occc3n12	-9.2%	nt	42.1%	-6.0%
Cc1cc(N2CCN(c3nc4ccccc4s3)CC2)n2ncnc2n1	nt	2.2%	11.2µM*	nt
COC(=O)C1=C(C)N(Cc2ccc(C)cc2)C(=O)/C1=C\c1cc(OC)c(OC)c(OC)c1	-0.1%	-11.6%	20µM*	-4.6%
Cc1cc(C)c(C#N)c(SCCS(=O)(=O)Cc2ccc(Cl)cc2)n1	-17.1%	2.5%	-20.0%	-17.7%[1.46 µM]
COc1ccccc1C1CN(CCNC(=O)c2cscn2)Cc2ccccc2O1 (stereo not drawn)	-5.2%	nt	7.2%	-10.8%
Cc1ncc2c(c1CNC(=O)/C=C/c1cccs1)CCN(C(=O)c1ccc3c(c1)OCCO3)C2	-5.0%	nt	5.6%	-13.6%
CCOCCCNC(=O)c1c(NC(=O)c2nc(SCC)ncc2Cl)sc2c1CCCC2	-5.6%	nt	nt	4.5%
COc1ccc(OC)c(CN2CCCC(n3cc(C(=O)N4CCCCC4)nn3)C2)c1 (stereo not drawn)	-15.0%	nt	-3.6%	-10.1%
COC(=O)[C@@H]1CCCN1Cc1ccc2c(c1)CN(Cc1coc3ccccc3c1=O)CCO2	13.7%	nt	15.7%	-3.8%
O=C(Nc1cccc(S(=O)(=O)C(F)F)c1)c1ccc(S(=O)(=O)N2CCCCC2)cc1	?	-6.7%	28.2µM*	?
O=C1c2ccccc2C(=O)c2c1oc(C(F)(F)F)c2C(=O)c1ccccc1	3.16µM*	2.7%	-21.5%	4.47µM*
CCN1CCC(N[C@H]2C[C@@H](C(=O)NC)N(Cc3cccc4ccccc34)C2)CC1	-1.8%	nt	5.7%	-7.2%
OC1(c2cccnc2)CCN(Cc2ccc3c(c2)CN(Cc2cc(F)ccc2F)CCO3)CC1	-2.9%	nt	-18.2%	-15.9%
COc1cccc(-c2csc3ncnc(Sc4nnnn4C)c23)c1	nt	nt	20µM*	nt
CCN=c1scc(-c2ccccc2)n1/N=C/c1ccccn1	5.2%	2.8%	?	5.62µM*
O=C(COc1ccc(Cl)cc1Cl)Nc1ccccn1	nt	-7.8%	1.58µM*	nt
COc1ccccc1C(C)NC(=O)CCC(=O)N1CCN(S(=O)(=O)c2ccc(Cl)cc2)CC1 (stereo not drawn)	-27.9%	nt	35.5µM*	-16.3%
Cn1cc(CN2CCC(C3(c4ccccn4)NC(=O)N(CC4CCCO4)C3=O)CC2)c2ccccc21 (stereo not drawn)	-14.9%	nt	-2.9%	i
Cc1cccc(/C=C/c2onc(C)c2[N+](=O)[O-])n1	-14.1%[7.34 µM]	nt	14.1µM*	-9.7%[7.34 µM]
CC1CCCN(C(=O)c2cc3ccc4cccnc4c3[nH]2)C1 (stereo not drawn)	-14.8%	nt	14.1µM*	-0.3%
COc1ccc(C(=O)c2no[n+]([O-])c2C(=O)c2ccc(OC)cc2)cc1	0.0%	?	39.8µM*	-5.6%
Cc1nc(S/C(C(=O)O)=C2/C(=O)Nc3ccccc32)n[nH]1	nt	-28.1%	2.51µM*	nt
Nc1nc(Nc2ccccc2)nc2ccccc12	-23.8%	-7.5%	-43.1%	i
SMILES	Vaccinia Venus	FBPA Giardia inh	FMDV antiviral	Vaccinia mCherry
CCCCCCCCCc1ccc(OCCOCCO)cc1	?	nt	11.2µM*	-21.2%
CCCCCCCCCCOC(=O)Cn1c(COc2ccc(Cl)cc2)[n+](C)c2ccccc21	10µM*	-7.1%	?	?
N#C/C(=N\Nc1cccc([N+](=O)[O-])c1)C(=O)c1ccc(Br)cc1	?	4.1%	?	1.78µM*
COc1ccccc1C1CCN(C(=O)c2cnn(-c3ccccc3)c2C)CC1	nt	-6.0%	39.8µM*	nt
Fc1ccc(N2CCN(Cc3ccc4c(c3)CN(Cc3cccn3-c3ncccn3)CCO4)CC2)cc1	-8.9%	nt	-11.6%	-22.0%
Cc1c(/C=N/NC(=O)c2ccc(O)cc2)c2ccccn2c1C(=O)c1ccc(F)cc1	?	0.1%	?	-25.8%
Cc1ccccc1-n1c(-c2ccco2)n[nH]c1=S	-12.2%	-22.0%	-11.6%	i
CCN(CC)c1ccc(C2NC(=O)c3ccccc3N2)cc1 (stereo not drawn)	?	nt	11.2µM*	-18.7%
O=C(NC(c1ccc(Cl)cc1)c1c(O)ccc2ccccc12)c1ccccc1 (stereo not drawn)	?	-8.4%	?	10µM*
COCc1c(C(=O)N2CCN(C)CC2)cnn1-c1ncc2c(n1)-c1ccccc1CCC2	-12.4%	nt	-10.2%	-24.3%
CC(C)=CC(O)C/C(C)=C/COc1ccc2ccc(=O)oc2c1 (stereo not drawn)	10µM*	-1.1%	?	10µM*
COc1cccc(N/C(SCc2cccc([N+](=O)[O-])c2)=C(/C#N)C(N)=O)c1	-6.9%	?	35.5µM*	3.9%
CCOc1ccc(CN(C)C(=O)[C@H](Cc2ccccc2)NC(=O)OCc2ccccc2)cc1OC	-27.4%	-6.8%	20µM*	?
CCCOc1ccc(NC(=O)c2c(-c3ccccc3)noc2C)cc1	-14.4%	0.5%	-18.7%	3.4%
NC(=O)c1ccc(Sc2nnc(-c3cccs3)n2CC2CCCO2)c([N+](=O)[O-])c1 (stereo not drawn)	11.2µM*	2.7%	2.0%	7.94µM*
C=CCN=C1NN=C(c2cc(C)n(CC=C)c2C)CS1	-0.9%	-9.7%	17.8µM*	-1.1%
CCN(CC)CCCNc1nc2cc(OC)c(OC)cc2c2nc(-c3ccccc3)nn12	?	2.7%	-11.2%	?
CCN(CC)c1ccc(/C=N/NC(=O)c2cccc(S(=O)(=O)Nc3ccccc3OC)c2)c(O)c1	?	-10.5%	-0.7%	2.51µM*
CCCCSc1ccc2nc(-c3ccc(C#N)cc3)cn2c1	-22.7%	-17.7%	-2.3%	nt
COc1ccc(C2C3=C(CC(C)(C)CC3=O)Oc3ncn(CC(C)C)c(=N)c32)cc1 (stereo not drawn)	-16.9%	0.3%	-29.0%	nt
Cn1nc(-c2ccccn2)nc2c(=O)n(C)c(=O)nc1-2	nt	?	1.26µM*	nt
O=C(CSc1c2c(nc3ccc(Cl)cc13)CCCC2)N1CCCCC1	-10.2%	nt	?	-4.5%
CN(C)c1ccc(/C=C2\Cc3ccccc3C2=O)cc1	40.8%	nt	nt	-13.4%
CC1(C)S[C@@H]2[C@H](N)C(=O)N2[C@H]1C(=O)O	nt	nt	-11.7%	nt
